Experimental data from PubChem BioAssay (EPA / NIEHS).
Results filed as inconclusive are left out. Active and inactive are the calls of the source. The calls were made as follows: active = hit-call score of the fitted dose curve at least 0.9, where 1 is the maximum; inconclusive = response in the unintended direction; inactive = score below 0.9.

Test: CCTE_Harrill_HTTr_CellCount_MCF7: CCTE's Cell Proliferation Assessment for the High-Throughput Transcriptomics (HTTr) Platform, Harrill Lab (AID 2284012);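 also: cells exposed to compound for six hours; intended direction is loss of nuclei count meaning fewer cells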
How it was run: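 MCF-7 cells were exposed for 6 h to an eight-point dilution series; Hoechst-labeled nuclei were counted by high content imaging. Curves were fitted bidirectionally against DMSO as negative control and baseline, with signal loss indicating reduced cell count.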

outcome, inactive:
CC1CC(OC(=O)c2ccccc2O)CC(C)(C)C1 (stereo not given)
Cc1ccc(C=O)cc1
CNC(=O)Oc1ccc2c(c1)[C@]1(C)CCN(C)[C@@H]1N2C
CCN(CC)c1ccc2c(-c3ccccc3C(=O)O)c3ccc(=[N+](CC)CC)cc-3oc2c1
C=CCOc1nc(OCC=C)nc(OCC=C)n1
COc1ccc(O)cc1
CCCCCC(CO)CCC (stereo not given)
Cc1c(Cl)c(=O)oc2cc(O)ccc12
CC(=O)C(=O)O
CN(CCOc1ccc(CC2SC(=O)NC2=O)cc1)c1ccccn1 (stereo not given)
BrC1CCC(Br)C(Br)CCC(Br)C(Br)CCC1Br (stereo not given)
c1ccc2[nH]ccc2c1
CCCCCCCCC
CN(C)CCOCCN(C)C
CC(=O)/C=C/C1=C(C)CCCC1(C)C
CC(C)[C@H]1CC[C@@H](C)CC1=O
O=C(O)COCCN1CCN(C(c2ccccc2)c2ccc(Cl)cc2)CC1 (stereo not given)
CC(C)C[C@H]1C(=O)N2CCC[C@H]2[C@]2(O)O[C@](NC(=O)[C@@H]3C=C4c5cccc6[nH]c(Br)c(c56)C[C@H]4N(C)C3)(C(C)C)C(=O)N12
Clc1ccc(Cl)c(Cl)c1Cl
O=P(c1ccccc1)(c1ccccc1)c1ccccc1
Nc1ccc(S(N)(=O)=O)cc1
CCCCCCCCCCCCCCCC(=O)O
Cc1ccc(C(C)C)cc1O
CNCCCC12CCC(c3ccccc31)c1ccccc12
CC1(C)CCC(C)(C)c2cc(C(=O)Nc3ccc(C(=O)O)cc3)ccc21
